Consider five compounds from PubChem BioAssay.

Assay [1] can be described thus: Wnt pathway potentiators raising nuclear beta-catenin – imaging, WNT3A-conditioned medium, mouse C2C12, NPC library, primary screen (AID 1117326; in the data active = nuclear beta-catenin stimulation mostly above about 4.2%, no sharp cut-off; inactive = mostly below about 10%; note: reference of the scale not given here). The following applies: stronger effect = higher value.
Assay [2] in a line: stimulators of insulin release from INS-1E, primary screen, cell-based, 5 mM glucose, NPC library (AID 1117329;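 active = compound raises insulin release from rat beta cells at 5 mM glucose, no numeric limit stated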; note: reference of the scale not given here). As to conditions: rat INS-1E insulin secretion, at 10 µM, stronger effect = higher value.
Assay [3] can be described thus: growth inhibition of GSK3B-pretreated HCT116 cells – cell-based, CellTiter-Glo, 0.2 to 20 µM (AID 1117336;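 active = compounds lowering colon cancer cell viability after pretreatment blocking the GSK3B kinase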). As to conditions: HCT116 viability after GSK3B inhibitor, at 20 µM, stronger effect = higher value. On the technique in general: Cellular ATP, detected with luciferase, serves as a proxy for viable cell number.
Assay [4] is described as follows: inhibition of endothelial tube formation, primary screen, imaging, VEGF stimulated, CD31 staining, tube area, NPC library (AID 1117340;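 active = compound that reduces growth-factor-driven endothelial tube area in a mixed cell culture, no cutoff stated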). As to conditions: VEGF-stimulated ADSC/ECFC co-culture, at 10 µM, stronger effect = higher value.
A short description of assay [5]: GLP1 release stimulators, primary, NCI-H716, NPC library (AID 1117341;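 active = compound raises GLP1 secretion from the human gut endocrine cells, with no numeric limit stated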; note: reference of the scale not given here). The following applies: NCI-H716 cells, at 10 µM, stronger effect = higher value.
Assay [6] in a line: HCT116 colon cancer cell growth inhibition, primary screen, CellTiter-Glo luminescence, NPC library (AID 1117342;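 active = compounds that lower survival of HCT116 colon cancer cells in the luminescence readout, no numeric limit stated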). As to conditions: at 20 µM (top of the series).
Assay [7] is described as follows: reduced SW480 viability measured with CellTiter-Glo, NPC library, primary (AID 1117343;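 active = compounds that lower viability of the colon cancer cells in the luminescence readout, with no numeric limit stated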). As to conditions: CellTiter-Glo luminescence; at 20 µM (top of the series) unless noted.
Assay [8] in a line: NPC library primary testing for decreased DLD-1 cell viability via CellTiter-Glo (AID 1117346;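 active = compounds that lower survival of DLD-1 colon cancer cells in the luminescence readout, no cutoff given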). The following applies: DLD-1 viability, CellTiter-Glo luminescence; at 20 µM (top of the series).
Assay [9] in a line: viability loss in pontine glioma line – cell-based, JHH-DIPG-1, MIPE4.0, CellTiter-Glo, qHTS, dose response (AID 1347062; cut-off not given, nearly all actives have AC50 up to about 27 µM;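 for AC50: cells exposed to compound for two days before readout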). As to conditions: JHH-DIPG-1 viability, CellTiter-Glo ATP luminescence.
Assay [10] is described as follows: viability loss in pontine glioma line – cell-based, SU-DIPG-IV, MIPE4.0, CellTiter-Glo, qHTS, dose response (AID 1347063; cut-off not given, nearly all actives have AC50 up to about 30 µM;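 note: compound exposure lasted 48 hours before the viability readout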). As to conditions: CellTiter-Glo ATP luminescence.
Assay [11] can be described thus: growth inhibition of DIPG cells – cell-based, MIPE4.0 library, CellTiter-Glo luminescence, qHTS (AID 1347066; cut-off not given, nearly all actives have AC50 up to about 30 µM;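 note: cells exposed to compound for 48 hours before readout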). As to conditions: SU-DIPG-VI viability, CellTiter-Glo ATP luminescence.
The nature of assay [12]: JHH-DIPG-1 glioma cell viability, MIPE5.0 library, CellTiter-Glo luminescence, qHTS (AID 1347067).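 Note: cells exposed to compound for 48 hours before readout.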 As to conditions: JHH-DIPG-1 glioma viability, CellTiter-Glo ATP luminescence.
Assay [13] can be described thus: growth inhibition of DIPG cells – cell-based, MIPE5.0 library, qHTS (AID 1347068; cut-off not given, nearly all actives have IC50 up to about 30 µM;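 for IC50: cells exposed to compound for 48 hours before viability readout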). As to conditions: SU-DIPG-XXV viability. (qHTS replaces the single test concentration by a dilution series.)
Assay [14] is described as follows: viability loss with induced miR-34 in A549 – imaging, A549 dox-inducible miR-34, nuclei and caspase counts, primary screen (AID 1347080;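 active = compounds whose cell count with miR-34 switched on is under 0.7 times the count with it off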). As to conditions: A549 miR-34 inducible, Hoechst nuclei count, 48 h.
The nature of assay [15]: blockers of cellular phospholipid synthesis – cell-based, LOPAC library, screen 4, primary screen (AID 1347384; call rule not given here). The following applies: animal cells, phospholipid biosynthesis inhibition screen; at 10 µM.
The nature of assay [16]: galactose survival enhancers in mitochondrial complex I cybrids – cell-based, galactose medium, ATP luminescence, primary screen (AID 1645843;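 active = z-score of at least 1.8 in each of two replicates, scored against plate mean and spread of sample wells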;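 note: positive z means more ATP and so rescue of galactose-driven cybrid death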). The following applies: complex I mutant cybrid cells, 72 h, stronger effect = higher value.
The nature of assay [17]: viability loss in pontine glioma line – cell-based, SU-DIPG-XXV, MIPE5.0, CellTiter-Glo, qHTS, dose response (AID 1347065).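 Note: cells exposed to compound for 48 hours before ATP readout.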 The following applies: CellTiter-Glo ATP luminescence.
A short description of assay [18]: MELAS cybrid and Rieske KO viability enhancers – cell-based, MELAS cybrids, Rieske KO mouse fibroblasts, CellTiter-Glo, primary screen (AID 1508586;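 active = mean z-score across replicates of 1.96 or higher in either the MELAS or the Rieske mutant cell line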;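 note: z relative to plate mean and SD of compound and empty wells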). The following applies: low glucose.
[19] abbreviates: stronger effect = lower value, cell number ratio, induced over uninduced.
[20] abbreviates: measured here: relative caspase fold change +Dox/-Dox.
[21] abbreviates: measured here: total cells with miR-34 induction, stronger effect = lower value.
Where [22] appears, read: measured here: total cells without miR-34 induction.
The mark [23] stands for this setting: MELAS cybrid survival, CellTiter-Glo 48 h, stronger effect = higher value.
The mark [24] stands for this setting: Rieske KO mouse fibroblast survival, CellTiter-Glo 72 h.

The term AC50 denotes the concentration at which the activity in the assay is half-maximal. For orientation: IC50 means the concentration at which inhibition is half-maximal.

Inconclusive results are not listed. Calls of active or inactive are those of the source. Unless noted, no cut-off is given here; in the data, nearly all actives have AC50 up to about 26 µM.

As to `CCCCN(CCCC)CC(O)c1cc(Cl)cc2c1-c1ccc(Cl)cc1/C2=C/c1ccc(Cl)cc1` (centres undefined), the nuclear beta-catenin stimulation is 0.5% (inactive) in assay [1] (at 10 µM) and -0.3% in assay [1] (stimulation, at 2 µM). Also, the insulin secretion stimulation in [2] is -0.3% (inactive). Moreover, the viability decrease in [3] is 9.1% (inactive). The tube area decrease in [4] is 25.1% (inactive). Also, the GLP1 secretion stimulation in [5] was -3.6% (inactive). Also, in assay [6], the inhibition of viability is 31% (inactive). For the same compound, the figures for the viability decrease (inhibition) in [7] and in [8] were 10.6% (inactive) and 14.9% (inactive), respectively. For the same compound, the result in [9], in assay [11], in assay [13] and in [15] was inactive. Further, the AC50 was 26400 nM (active) in [10] and 18600 nM (active) in [12]. Moreover, the values for the fold change in assay [14] (setting [19]) and in assay [14] (setting [20]) were 1.04 (inactive) and 2.5, respectively. Moreover, the cell count in assay [14] (setting [21]) turned out to be 8950; in [14] (setting [22]), 8560. The z-score in assay [16] is 0.075 (inactive).
`Cc1cc2c(cc1CC(=O)c1sccc1S(=O)(=O)Nc1onc(C)c1Cl)OCO2`: the nuclear beta-catenin stimulation in assay [1] (at 10 µM) was 1.6% (inactive); in assay [1] (stimulation, at 2 µM), 3%. Also, the insulin secretion stimulation in assay [2] was -0.3% (inactive). Also, in [3], the viability decrease is 2.7% (inactive). Also, the tube area decrease in [4] was -20.9% (inactive). Moreover, the GLP1 secretion stimulation in [5] is 2.9% (inactive). In addition, the inhibition of viability in assay [6] is 20.9% (inactive). In addition, the viability decrease (inhibition) in [7] is 6.8% (inactive); in assay [8], -17.2% (inactive). Further, the result in assay [17] was inactive. For the same compound, in [12], the AC50 is 26300 nM (active). Also, the fold change in assay [14] (setting [19]) was 0.871 (inactive); in assay [14] (setting [20]), 0.772. Besides, the results for the cell count in assay [14] (setting [21]) and in assay [14] (setting [22]) were 7800 and 8950, respectively. Moreover, the z-score was -0.207 (inactive) in assay [18] (setting [23]) and -0.0127 in assay [18] (setting [24]).
For the compound `CC(C)C[C@H](NC(=O)[C@H](CCc1ccccc1)NC(=O)CN1CCOCC1)C(=O)N[C@@H](Cc1ccccc1)C(=O)N[C@@H](CC(C)C)C(=O)[C@@]1(C)CO1`, the nuclear beta-catenin stimulation in assay [1] (at 10 µM) is 106% (active); in assay [1] (stimulation, at 2 µM), 129%. In addition, the insulin secretion stimulation in assay [2] was 6.05% (inactive). Moreover, the viability decrease in assay [3] is 117% (active). Besides, the tube area decrease in assay [4] is 110% (active). Further, the GLP1 secretion stimulation in assay [5] is 5.2% (inactive). In assay [6], the inhibition of viability is 124% (active). For the same compound, the viability decrease (inhibition) in assay [7] was 150% (active); in [8], 101% (active). Besides, the AC50 is 18.7 nM (active) in [9]; 23.5 nM (active) in [10]; 5.25 nM (active) in assay [17]; 93.5 nM (active) in assay [11]; 10.5 nM (active) in [12]. In addition, the IC50 in assay [13] is 93.4 nM (active).
Take `CCOC(=O)c1ccc(C#Cc2ccc3c(c2)C(C)(C)CCS3)nc1`: the nuclear beta-catenin stimulation is 6% (inactive) in [1] (at 10 µM) and 4.9% in [1] (stimulation, at 2 µM). For the same compound, the insulin secretion stimulation in assay [2] was -1.4% (inactive). In addition, in assay [3], the viability decrease was 91.1% (active). For the same compound, the tube area decrease in [4] was -6% (inactive). For the same compound, in assay [5], the GLP1 secretion stimulation is -0.3% (inactive). Further, the inhibition of viability in assay [6] was 98.6% (active). The viability decrease (inhibition) in assay [7] is 126% (active); in assay [8], 98.1% (active). For the same compound, the result in assay [9], in [11] and in assay [13] was inactive. Further, the fold change in [14] (setting [19]) was 0.864 (inactive); in [14] (setting [20]), 0.957. The values for the cell count in [14] (setting [21]) and in assay [14] (setting [22]) were 7750 and 8970, respectively. For the same compound, the figures for the z-score in assay [18] (setting [23]) and in assay [18] (setting [24]) were 0.367 (inactive) and 0.684, respectively.
Consider `NC(=O)c1ncn([C@@H]2O[C@H](CO)[C@@H](O)[C@H]2O)c1N`, for which the nuclear beta-catenin stimulation in assay [1] (at 10 µM) was 1.3% (inactive); in assay [1] (stimulation, at 2 µM) it was 1.8%. In addition, the insulin secretion stimulation in assay [2] was -2.3% (inactive). Further, the viability decrease in assay [3] was -16.2% (inactive). Moreover, in assay [4], the tube area decrease was -6.4% (inactive). The GLP1 secretion stimulation in [5] is 1.9% (inactive). In [6], the inhibition of viability was -20.6% (inactive). The figures for the viability decrease (inhibition) in assay [7] and in assay [8] were -88.2% (inactive) and -22.4% (inactive), respectively. Besides, the compound was classed as inactive in [9], in assay [17], in assay [11], in [12] and in assay [13].
